Compound activity as filed in PubChem BioAssay.
Pf Dd2 growth – blocks in vitro growth of P. falciparum Dd2 | Potency, µM (titrated, usually from 28.9 µM), for the others: at the highest dose activity, negative = inhibition, usual class: inhibitors | 120,000 tested, 4.3% active | P. falciparum Dd2 growth, SYBR Green, 72 h; active means well fitted inhibition curve with a large enough effect;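 further: plate controls were DMSO vehicle for no effect and reference drug for full effect; nearly all actives have a fitted effect of over 65% in size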
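Readout: SYBR Green fluorescence, 485 nm excitation, 535 nm emission, after ~16 h lysis at 37C. Before that, Dd2-infected red cells (2.5% hematocrit) grew 72 h with compound, 29 uM top final concentration.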
An asterisk follows results filed as active; [ ] = another dose, or the depositor's remark. The full list was thinned out, with hits kept by preference. Potency means the concentration at half of the fitted maximal effect.

What do the screens show for `FC(F)(F)c1cccc(N2CCN(Cc3nnc(-c4ccccc4)o3)CC2)c1`?
Pf Dd2 growth: 16%

What do the screens show for `O=C1CCN(S(=O)(=O)c2ccccc2)CCCC(C(=O)NCc2cccnc2)CCN1` (centres undefined)?
Pf Dd2 growth: -3%

What do the screens show for `CC(C)NC(=O)C1COC2(CCN(C(=O)CC(C)(C)C)CC2)N1C(=O)c1ccccc1` (centres undefined)?
Pf Dd2 growth: -25%

Results for Cc1ccc(C(C(=O)NCc2cc(C)nn2C)N(C)C)cc1 (centres undefined) ?
Pf Dd2 growth: -9%

How did Cc1ccccc1NC(=O)c1c(NC(=O)c2ccncc2)sc2c1CCC(C(C)(C)C)C2 (centres undefined) do in these assays?
Pf Dd2 growth: 5.6µM*

How did CN(C)C(=O)C1CN(C(=O)Nc2cccc(Cl)c2F)CC12CCOCC2 (centres undefined) do in these assays?
Pf Dd2 growth: 1%

How did COCCCNC(=O)CSC1=Nc2ccccc2C2=NC(CCC(=O)NCc3ccccc3OC)C(=O)N12 (centres undefined) do in these assays?
Pf Dd2 growth: inactive

Results for O=C(NCc1ccc(F)cc1)C1CCc2nnc(C3CCN(C(=O)C4CC4)CC3)n21 (centres undefined) ?
Pf Dd2 growth: 31%

How did CCn1c(CO)nnc1C1CC(NC(=O)CCc2n[nH]c3c2CCCC3)C1 (centres undefined) do in these assays?
Pf Dd2 growth: -4%

Results for COCC(=O)N1CCc2nc(C(C)C)nc(-c3ccc(O)cc3)c2C1 ?
Pf Dd2 growth: 11%

What do the screens show for `Cc1nc2n(c1C(=O)Nc1cc(-c3ccc(F)cc3)[nH]n1)CCC(Nc1ccc(F)cc1)C2` (centres undefined)?
Pf Dd2 growth: 8.9µM*

What do the screens show for `O=C1CCN(S(=O)(=O)c2ccccc2)CCCN(C(=O)Cc2ccccc2)CCN1`?
Pf Dd2 growth: inactive

How did COc1cccc(C(=O)Nc2nc3nc(-c4ccccc4)cc(=O)n3[nH]2)c1 do in these assays?
Pf Dd2 growth: 21%

How did COc1ccc(CCC(=O)N[C@@H]2CN(c3ccncn3)C[C@H]2CN(C)C)cc1 do in these assays?
Pf Dd2 growth: 24%

Results for O=S(=O)(c1ccccc1)c1nnn2c1nc(NC1CC1)c1ccccc12 ?
Pf Dd2 growth: -9%

Results for CCc1noc(-c2cn(C3CCN(C(=O)c4ccc(OC)c(F)c4)C3)nn2)n1 (centres undefined) ?
Pf Dd2 growth: 22%

How did Cn1nnnc1SCCNCc1ccccc1Cl do in these assays?
Pf Dd2 growth: -23%

How did COc1cc(-c2nc3nc[nH]n3c2Nc2ccc(C(C)C)cc2)ccc1O do in these assays?
Pf Dd2 growth: inactive

What do the screens show for `Cc1ccc(-n2c(C)cc(C(=O)C(=O)Nc3ccccc3)c2C)c(C)c1`?
Pf Dd2 growth: 5µM*

How did O=C(CC1=C2CCCCC2N(Cc2ccc(F)cc2)C1=O)NC1CC1 (centres undefined) do in these assays?
Pf Dd2 growth: -22%

Results for CC(=O)N1CCC(N2C[C@@H]3C[C@H]2C(=O)N(Cc2ccccn2)c2ccccc2O3)CC1 ?
Pf Dd2 growth: -11%[44.1 µM]

Results for CC(=O)N1CCC(C(=O)N2CCN(Cc3ccccc3)CC(O)C2)CC1 (centres undefined) ?
Pf Dd2 growth: 6%

How did CC(C)CNC(=O)C(NC(=O)CC(C)C)C1CCN(C(=O)c2ccccc2)CC1 (centres undefined) do in these assays?
Pf Dd2 growth: 5%

How did O=C(Nc1ccccc1)N1CCN(C2CCNCC2)C(=O)C1 do in these assays?
Pf Dd2 growth: -8%

Results for O=C(c1cc(F)ccc1F)N1CC2CC(C1)[C@H]1CCCC(=O)N1C2 (some centres undefined) ?
Pf Dd2 growth: -3%

Results for COc1ccc(NC(=O)c2ccc3c(c2)OCCN(Cc2ncccn2)C3)c(F)c1 ?
Pf Dd2 growth: -11%[44.1 µM]

How did COCCCNC(=O)C(NC(=O)c1cccc(C)c1)C1CCN(C(=O)c2ccc(C)cc2)CC1 (centres undefined) do in these assays?
Pf Dd2 growth: inactive

What do the screens show for `Cc1cccc(N2CCN(C(c3ccc(F)cc3)c3nnc(-c4ccccc4)o3)CC2)c1C` (centres undefined)?
Pf Dd2 growth: 11µM*

How did Cc1cccc(-c2ccccc2C(=O)N2CCCC(CO)(Cc3ccccc3F)C2)c1 (centres undefined) do in these assays?
Pf Dd2 growth: inactive

Results for O=C(Nc1ccc(-c2nnc3n2CCCC3)cc1)c1ccc[nH]c1=O ?
Pf Dd2 growth: -2%

What do the screens show for `CCOc1ccc(NC(=O)Cn2c(C)cc3nc4n(c(=O)c32)CCCCC4)cc1`?
Pf Dd2 growth: -12%

Results for CC1=C[C@@H](CN2CCC(C(N)=O)CC2)[C@H](C(C)C)C[C@H]1Cc1nnc(-c2cccnc2)o1 ?
Pf Dd2 growth: inactive

How did CCNC(=O)NC[C@H]1O[C@H](Cc2cc(C(C)(C)C)on2)CC[C@@H]1O do in these assays?
Pf Dd2 growth: 22%[44.1 µM]

How did CC(C)c1ccc(-c2noc(SCC(=O)N3CCN(c4ccc(F)cc4)CC3)n2)cc1 do in these assays?
Pf Dd2 growth: 0.45µM*

How did C[C@H](O)c1onc(-c2ccc(Cl)cc2)c1C(=O)NC1CC1 do in these assays?
Pf Dd2 growth: -14%[44.1 µM]

Results for COc1ccc(Cl)cc1C(=O)NCc1nnc2cc(-c3nc(C(C)C)no3)ccn12 ?
Pf Dd2 growth: -1%

How did Cc1noc([C@@H]2CN(Cc3c(F)cccc3F)C[C@H]2CO)n1 do in these assays?
Pf Dd2 growth: 12%

How did CC(C)c1nc2c(c(-c3ccc(Cl)cc3)n1)CN([S+](=O)([O-])c1cccs1)CC2 do in these assays?
Pf Dd2 growth: inactive

Results for COc1ccc(OC)c(Nc2sc(C(=O)c3ccccc3)c(N)c2S(=O)(=O)c2ccccc2)c1 ?
Pf Dd2 growth: 8.9µM*

What do the screens show for `O=C(NC1CCCCC1)C1(CCO)CCN(c2ncccn2)C1` (centres undefined)?
Pf Dd2 growth: inactive

What do the screens show for `O=C(Cn1nc2c(cc1=O)CCCCC2)Nc1ccccc1Cl`?
Pf Dd2 growth: -10%

What do the screens show for `COCCNC(=O)CN1CN(c2ccccc2)C2(CCN(C(=O)NC3CCCCC3)CC2)C1=O`?
Pf Dd2 growth: inactive

What do the screens show for `COc1cccc(CNC(=O)[C@@H]2C[C@@H](O)CN2C2CCN(C(=O)c3cccs3)CC2)c1`?
Pf Dd2 growth: 8.9µM*

What do the screens show for `COCCCNC(=O)C(NC(=O)C1CC1)C1CCN(C(=O)c2ccccc2)CC1` (centres undefined)?
Pf Dd2 growth: inactive

How did COc1ccc(N2CCN(c3cc(C)nc4nc(-c5ccc(C)cc5)nn34)CC2)cc1 do in these assays?
Pf Dd2 growth: -10%

Results for CCC(=O)C1=C(c2ccc(F)cc2)N(C(=O)CC)n2c(nnc2C2CCCCC2)S1 ?
Pf Dd2 growth: 3.2µM*

What do the screens show for `O=C1CCCCC(C(=O)N2CC=C(c3ccccc3)CC2)N1` (centres undefined)?
Pf Dd2 growth: -22%

Results for CCc1ccc(Nc2ncnc3c2cnn3-c2cc(Cl)ccc2C)cc1 ?
Pf Dd2 growth: 10µM*

How did Cc1cccc(NC(=O)N2CC(=O)Nc3sc4c(c3C2c2ccccc2)CCCC4)c1C (centres undefined) do in these assays?
Pf Dd2 growth: 11µM*

Results for Cn1nccc1C(=O)N1CC(COc2ccccc2)C2(C1)CN(c1ccccc1)C2 (centres undefined) ?
Pf Dd2 growth: inactive

What do the screens show for `Cc1c(CN2CCN(Cc3cccs3)C(CCO)C2)cnn1C` (centres undefined)?
Pf Dd2 growth: -6%
